# In paper PMC5540273 (PLoS ONE, 2017):
# Key:
# Conditions in all cases: concentration: 1 μM,replicates: in singlicate; n = 1
# [1] = system: T1, SNARK
# T1 construct: gene NUAK2
# [2] = system: SNRK
# [3] = system: SRC
# [4] = system: SRMS
# [5] = system: SRPK1
# [6] = system: SRPK2
# [7] = system: SRPK3
# [8] = system: STK16
# [9] = system: STK33
# [10] = system: STK35
# [11] = system: STK36
# [12] = system: STK39
# [13] = system: SYK
# [14] = system: SgK110
# [15] = system: T2, TAK1
# T2 construct: gene MAP3K7
# [16] = system: TAOK1
# [17] = system: TAOK2
# [18] = system: TAOK3
# [19] = system: TBK1
# [20] = system: TEC
# 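Note: KINOMEscan kinase panel screen.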
SMILES,%Inh [1] [%],%Inh [2] [%],%Inh [3] [%],%Inh [4] [%],%Inh [5] [%],%Inh [6] [%],%Inh [7] [%],%Inh [8] [%],%Inh [9] [%],%Inh [10] [%],%Inh [11] [%],%Inh [12] [%],%Inh [13] [%],%Inh [14] [%],%Inh [15] [%],%Inh [16] [%],%Inh [17] [%],%Inh [18] [%],%Inh [19] [%],%Inh [20] [%]
CN1CCN(CCCNc2nccc(-c3c(-c4ccc(F)cc4)nn4cc(C(N)=O)ccc34)n2)CC1 [GW622475],14,0,19,0,43,0,1,25,26,0,98.9,23,11,7,29,13,0,10,0,8
O=C(Nc1ccccc1)c1cccc(Oc2ccc3nccn3n2)c1,0,0,0,0,2,0,0,0,12,0,5,3,14,6,11,5,0,0,0,0
COc1ccc(Nc2nccc(N3CCC(NC(=O)c4cccc(C#N)c4)C3)n2)cc1 (stereo not shown) [GSK1379730],0,0,19,0,36,0,0,2,10,0,0,0,19,0,0,0,0,0,0,0
O=C1NCCc2[nH]c(-c3ccncc3)cc21,87,12,6,0,0,0,4,33,–,68,6,23,11,0,23,96.9,16,41,20,0
C[C@@H](Oc1cc(-n2cnc3cc(-c4ccncc4)ccc32)sc1C(N)=O)c1ccccc1Cl [GSK479719],95.4,3,26,0,89,0,64,46,1,0,0,6,52,0,0,0,0,0,0,7
Cn1ccc2ncnc(Oc3ccc(NC(=O)Nc4cccc(C(F)(F)F)c4)c(F)c3)c21,0,0,2,0,23,49,23,0,64,4,0,3,43,0,31,0,38,0,51,5
CN1CCN(CCNc2nc3cc(Oc4ccc(NC(=O)Nc5cc(C(F)(F)F)ccc5F)cc4)ccc3[nH]2)CC1.Cl.Cl [GW768504],0,0,0,18,9,0,10,0,0,0,13,0,16,57,0,0,38,0,28,0
CCN1CCN(CCCC(=O)Nc2n[nH]c3nc(-c4ccc(O)cc4)c(Br)cc23)CC1 [SB-731579],0,0,0,0,0,0,13,2,0,0,0,0,0,0,11,53,65,66,0,0
CC(=O)Nc1nc2cnc(Nc3cc(NC(=O)c4cccc(CC(C)(C)C#N)c4)ccc3C)nc2s1,0,17,56,0,46,0,9,25,0,0,8,22,0,0,41,0,0,0,12,7
Cn1ccc2ncnc(Oc3ccc(NC(=O)Nc4cncc(C(F)(F)F)c4)c(Cl)c3)c21,0,0,5,0,73,0,0,4,8,0,0,0,0,9,11,0,0,0,0,0
CC(C)S(=O)(=O)N1CCN(Cc2ccc3c(c2)nc(NC(=O)c2ccsc2)n3C[C@H](O)c2ccccc2)CC1 [GW635815],23,0,96.3,1,0,0,0,83,60,0,0,10,78,0,79,0,0,0,50,0
Cc1ccc(Nc2ccnc(Nc3ccc4c(c3)CS(=O)(=O)C4)n2)cc1O.Cl [GW579362],52,6,99.9,87,99.2,18,83,98.5,89,22,92.2,17,93.2,0,99.5,81,30,47,90,83
O=C(Nc1cccc(C(F)(F)F)c1)c1cccc(Oc2ccc3nccn3n2)c1,0,1,17,0,3,0,4,7,22,8,0,2,14,26,4,4,9,0,12,7
CS(=O)(=O)Nc1ccc(-c2ccnc3[nH]ccc23)cc1 [GSK993273],40,0,0,0,77,0,75,81,5,15,0,24,52,0,33,27,0,0,10,16
c1ccc(Oc2ccc(Nc3ccnc4ccc(-c5ccccn5)cc34)cc2)cc1 [GW407034],0,0,17,94.9,0,0,17,0,0,31,0,15,1,27,0,0,24,0,18,78
Cn1ccc2ncnc(Oc3ccc(NC(=O)Nc4cccc(C(F)(F)F)c4)c(Cl)c3)c21,0,0,7,0,45,0,0,4,60,0,0,0,1,0,31,0,23,0,15,0
Cc1ccc2c(-c3ccnc(Nc4ccc(C(F)(F)F)cc4)n3)cnn2n1 [GW819776],0,0,0,28,14,0,26,48,52,0,9,6,42,20,2,1,23,0,48,9
CC(C(=O)NC1CCN(c2ccnc(Nc3ccc(F)cc3)n2)C1)c1ccc(Cl)cc1 (stereo not shown) [GSK1379713],0,0,0,0,20,0,18,0,5,0,0,0,30,13,0,0,0,0,0,0
Cl.Cl.NC[C@H](CC1CCCCC1)NC(=O)c1ccc(-c2ccnc3[nH]ccc23)s1 [GSK1581428],98.3,0,17,0,85,12,91.6,54,98.4,63,0,7,20,95.3,64,87,0,14,29,0
